Results reported in PubChem BioAssay AID1224921 (Broad Institute, 2016).
The whole screen tested about 1,400 compounds, of which about 350 (25%) were called active. About 2% were inconclusive and are not listed. How the calls were made is not given here. Not all results are given here. Entries with a potency or affinity are not part of this list.

Test: C. difficile growth inhibition, confirmation, 4-point retest (AID 1224921);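 further: plate controls were DMSO wells for no effect and levofloxacin 16 µg/mL wells for full effect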
Conditions: Clostridioides difficile clinical isolate growth, OD600, 24 h, hits give low values; at 30 µM unless noted

Max activity, inactive:
C[C@@H]1CN([C@H](C)CO)C(=O)c2cccc(NS(C)(=O)=O)c2O[C@H]1CN(C)Cc1ccccc1 32.7%
CO[C@@H]1CN(C)C(=O)c2cc(NC(=O)c3ccccc3)ccc2OC[C@H](C)N(CC2CC2)C[C@@H]1C 19.6%
COc1cccc(C(=O)Nc2ccc3c(c2)OC[C@@H](C)N(C(=O)C2CCCC2)C[C@H](C)[C@H](OC)CN(C)C3=O)c1 7.82%
CCCC(=O)Nc1ccc2c(c1)C(=O)N(C)C[C@@H](OC)[C@@H](C)CN(Cc1ccccc1)[C@@H](C)CO2 9.16%
CCCNC(=O)N(C)C[C@@H]1Oc2cc(C#Cc3cccc(F)c3)ccc2S(=O)(=O)N([C@H](C)CO)C[C@H]1C 64.3%
O=C(Nc1cc(F)ccc1F)N[C@H]1CC[C@@H](CC(=O)N2CCc3ccccc3C2)O[C@@H]1CO 31.4%
CO[C@H]1CN(C)C(=O)c2cc(NS(=O)(=O)c3cccc(F)c3)ccc2OC[C@H](C)N(Cc2cc(F)ccc2F)C[C@@H]1C -7.26% [at 8 µM]
CCCN1C[C@@H](C)[C@H](OC)CN(C)C(=O)c2cc(NC(=O)CC)ccc2OC[C@@H]1C -10.1%
COc1ccc(NC(=O)Nc2ccc3c(c2)[C@H]2C[C@H](CC(=O)NCc4ccccc4F)O[C@@H](CO)[C@H]2O3)cc1 -14.5% [at 8 µM]
C[C@H]1CN([C@@H](C)CO)C(=O)c2cccc(NC(=O)NC3CCCCC3)c2O[C@H]1CN(C)C(=O)Nc1ccc(C(F)(F)F)cc1 17.7% [at 7.5 µM]
CO[C@@H]1CN(C)C(=O)c2ccc(NC(=O)C3CC3)cc2OC[C@H](C)N(Cc2cncnc2)C[C@@H]1C -6.19% [at 1.95 µM]
CO[C@H]1CN(C)C(=O)c2ccc(NC(=O)C3CC3)cc2OC[C@H](C)N(Cc2cncnc2)C[C@@H]1C -11.8%
CO[C@H]1CN(C)C(=O)c2ccc(NC(C)=O)cc2OC[C@@H](C)N(Cc2cc(F)ccc2F)C[C@H]1C -8.57% [at 1.95 µM]
CCCNC(=O)Nc1ccc2c(c1)OC[C@@H](C)N(Cc1ccccc1)C[C@H](C)[C@H](OC)CN(C)C2=O 33.5%
CCS(=O)(=O)Nc1ccc2c(c1)C(=O)N(C)C[C@H](OC)[C@H](C)CN(CC1CCCC1)[C@H](C)CO2 -9.54% [at 1.95 µM]
C[C@@H]1CN([C@@H](C)CO)C(=O)Cc2cc(NC(=O)Nc3ccc(C(F)(F)F)cc3)ccc2O[C@@H]1CN(C)Cc1ccccc1 36.8% [at 35 µM]
CC(C)NC(=O)Nc1ccc2c(c1)CC(=O)N([C@@H](C)CO)C[C@@H](C)[C@@H](CN(C)Cc1ccc(-c3ccccc3)cc1)O2 42.2%
C[C@@H]1CN([C@H](C)CO)C(=O)Cc2cc(NC(=O)Nc3cccc4ccccc34)ccc2O[C@H]1CN(C)Cc1ccccc1 31.3% [at 8 µM]
C[C@@H]1CN([C@@H](C)CO)C(=O)Cc2cc(NC(=O)Nc3cccc4ccccc34)ccc2O[C@H]1CN(C)Cc1ccccc1 34.5%
C[C@H](CO)N1C[C@H](C)[C@@H](CN(C)Cc2ccccc2)Oc2ccc(NC(=O)Nc3cccc4ccccc34)cc2CC1=O 21.6%
C[C@@H]1CN([C@@H](C)CO)C(=O)Cc2cc(NC(=O)CCCN(C)C)ccc2O[C@H]1CN(C)Cc1ccc(Oc2ccccc2)cc1 12.2% [at 8 µM]
CCCN(C)C[C@H]1Oc2cc(C#CCC3CCCC3)ccc2S(=O)(=O)N([C@@H](C)CO)C[C@H]1C 28.1% [at 8 µM]
CCCN1C[C@H](C)[C@@H](OC)CN(C)C(=O)c2ccc(NC(=O)c3ccc(F)cc3)cc2OC[C@@H]1C -10.8% [at 1.95 µM]
CO[C@@H]1CN(C)C(=O)c2cc(NC(C)=O)ccc2OC[C@@H](C)N(Cc2nccs2)C[C@@H]1C 17.3%
O=C(C[C@@H]1C[C@H]2c3cc(NC(=O)NC4CCCC4)ccc3O[C@H]2[C@@H](CO)O1)NCc1ccccc1F -6.86% [at 1.95 µM]
CO[C@H]1CN(C)C(=O)c2ccc(NC(C)=O)cc2OC[C@H](C)N(C(=O)c2ccccc2F)C[C@@H]1C -11.1% [at 0.5 µM]
C[C@@H]1CN([C@H](C)CO)S(=O)(=O)c2ccc(/C=C/c3ccccc3)cc2O[C@@H]1CN(C)C(=O)Nc1cc(F)ccc1F 35.6%
CO[C@H]1CN(C)C(=O)c2cc(NC(=O)C3CCC3)ccc2OC[C@@H](C)N(Cc2ccc(F)cc2)C[C@@H]1C 29.4%
CCC(=O)N1C[C@@H](C)[C@H](OC)CN(C)C(=O)c2ccc(NC(=O)c3cc(C)on3)cc2OC[C@@H]1C -1.88% [at 1.95 µM]
C[C@@H](NC(=O)C[C@H]1C=C[C@@H](NC(=O)CN2CCOCC2)[C@H](CO)O1)c1ccccc1 -14.1% [at 8 µM]
CCC(=O)Nc1ccc2c(c1)C(=O)N(C)C[C@H](OC)[C@H](C)CN(C(=O)CN1CCOCC1)[C@@H](C)CO2 -5.93% [at 8 µM]
COc1cccc(NC(=O)N[C@H]2C=C[C@H](CC(=O)NCc3ccncn3)O[C@@H]2CO)c1 -9.51% [at 0.5 µM]
CCCC#Cc1ccc2c(c1)O[C@@H](CN(C)Cc1ccncc1)[C@@H](C)CN([C@H](C)CO)S2(=O)=O 33.3%
CO[C@H]1CN(C)C(=O)c2cc(NC(C)=O)ccc2OC[C@@H](C)N(CC2CCCCC2)C[C@H]1C -7.37% [at 1.95 µM]
O=C(N[C@H]1C=C[C@@H](CC(=O)N2CCc3ccccc3C2)O[C@H]1CO)C1CC1 -11.9% [at 1.95 µM]
Cc1ccc(-c2ccc3c(c2)O[C@H](CN(C)C(=O)NC(C)C)[C@H](C)CN([C@@H](C)CO)S3(=O)=O)cc1 20.5%
Cc1ccc(-c2ccc3c(c2)O[C@H](CN(C)Cc2ccncc2)[C@@H](C)CN([C@@H](C)CO)S3(=O)=O)cc1 32.6%
C/C=C/c1cnc2c(c1)C(=O)N([C@@H](C)CO)C[C@H](C)[C@H](CN(C)Cc1ccc(F)cc1)O2 9.72%
O=C(N[C@H]1C=C[C@@H](CC(=O)N2CCc3ccccc3C2)O[C@@H]1CO)C1CC1 -6.96%
CC(C)C#Cc1ccc2c(c1)O[C@@H](CN(C)Cc1cccnc1)[C@H](C)CN([C@H](C)CO)S2(=O)=O 36.4%
COc1ccc(-c2ccc([C@@H]3[C@H](C#N)N(C(=O)C4CCCC4)[C@H]3CO)cc2)cc1 -7.24% [at 1.95 µM]
C/C=C/c1cnc2c(c1)C(=O)N([C@H](C)CO)C[C@H](C)[C@H](CN(C)Cc1ccc(F)cc1)O2 14.8%
COc1cccc(-c2ccc3c(c2)O[C@H](CN(C)Cc2ccncc2)[C@@H](C)CN([C@@H](C)CO)S3(=O)=O)c1 21.8% [at 35 µM]
CO[C@H]1CN(C)C(=O)c2cc(NC(=O)c3cccc(F)c3)ccc2OC[C@@H](C)N(C(C)=O)C[C@H]1C 19% [at 8 µM]
CC(C)CC#Cc1ccc2c(c1)O[C@H](CN(C)Cc1cccnc1)[C@@H](C)CN([C@@H](C)CO)S2(=O)=O 39.7%
CO[C@H]1CN(C)C(=O)c2cc(NC(=O)Nc3cccc(F)c3)ccc2OC[C@@H](C)N(C)C[C@H]1C -11.4% [at 1.95 µM]
C[C@H](CO)N1C[C@H](C)[C@@H](CN(C)Cc2cccnc2)Oc2cc(C#CC3CCCCC3)ccc2S1(=O)=O 30.4%
O=C(C[C@H]1C[C@@H]2c3cc(NC(=O)Nc4ccc(F)cc4)ccc3O[C@@H]2[C@H](CO)O1)NC1CCCCC1 16%
CCCC(=O)Nc1ccc2c(c1)OC[C@@H](C)N(Cc1ccncc1)C[C@H](C)[C@H](OC)CN(C)C2=O 14.1%
O=C(C[C@@H]1C[C@H]2c3cc(NC(=O)Nc4ccc(C(F)(F)F)cc4)ccc3O[C@H]2[C@@H](CO)O1)NC1CCCCC1 -15.4% [at 1.95 µM]
CO[C@H]1CN(C)C(=O)c2cc(NC(=O)c3ccccc3)ccc2OC[C@H](C)N(C(=O)CN(C)C)C[C@H]1C -13% [at 1.95 µM]
CO[C@@H]1CN(C)C(=O)c2cc(NC(=O)c3cc(C)on3)ccc2OC[C@@H](C)N(C(C)=O)C[C@@H]1C -12.6% [at 1.95 µM]
O=C(C[C@H]1CC[C@H]2[C@@H](COC[C@@H](O)CN2Cc2cc(F)ccc2F)O1)NCc1ccc(Cl)cc1 12.5%
O=C(C[C@H]1CC[C@H]2[C@@H](COC[C@H](O)CN2Cc2cc(F)ccc2F)O1)NCc1ccc(F)cc1 -6.27%
C[C@H](CO)N1C[C@H](C)[C@H](CN(C)C)Oc2cc(-c3ccccc3F)ccc2S1(=O)=O -3.75% [at 1.95 µM]
COc1ccc(S(=O)(=O)Nc2cccc3c2O[C@@H](CN(C)S(=O)(=O)c2c(C)noc2C)[C@H](C)CN([C@H](C)CO)C3=O)cc1 14.4%
Cc1ccc(-c2ccc3c(c2)O[C@@H](CN(C)Cc2ccncc2)[C@@H](C)CN([C@@H](C)CO)S3(=O)=O)cc1 21.6%
CCC(=O)Nc1ccc2c(c1)OC[C@@H](C)N(CC1CCCCC1)C[C@H](C)[C@H](OC)CN(C)C2=O 11.5%
